SW480 rerep: DNA re-replication induction in SW480 cells; SW480 DNA re-replication, Hoechst DNA content imaging, 48 h; AID 624297; 340,000 compounds, 1.8% hits; Potency, µM (titrated, usually from 46.1 µM), inactives show at the top dose re-replication activation, usual class: activators; note: % of control where 0% means no effect; nearly all actives have a fitted effect of over 55% in size
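Quantitative HTS format with DMSO vehicle controls; 48 hr drug incubation at 37 C, then 40 min Hoechst staining and scanning imager measurement at 405 nm excitation.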
a7 integrin act: activators of alpha7 integrin expression for muscular dystrophy; 350,000 compounds, 0.064% hits; alpha7betagal myoblasts, beta-gal FDG fluorescence, 48 h; AID 624291; Potency, µM (series often up to 38.3 µM), for inactives: at the highest dose activation, usual class: activators;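 note: 100% = response of the positive control SU9516; nearly all actives have a fitted effect of over 60% in size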
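alpha7betagal+/- myoblasts (passage 13, 250/well) treated 48 h at 37C with compounds at 1:260 dilution of DMSO stock. Lysed, then beta-galactosidase activity read as FDG fluorescence (ex 480/em 540) after 30 min, with pre-read for autofluorescence.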
Mito fusion yeast: mitochondrial division inhibition or fusion activation | S. cerevisiae fusion-defective mutant growth rescue, CellTiterGlo 48 h | Potency, µM (series often up to 46.1 µM), for the others: at the highest dose growth rescue (activation), actives largely listed as activators | 320,000 compounds, 0.23% hits; note: % of control where 0% means no effect; nearly all actives have a fitted effect of over 45% in size
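Luminescent cell viability in 1536-well qHTS format served as the measure of rescued growth in ts fusion-mutant S. cerevisiae cultured on non-fermentable YPEG for 48 hours at 37C.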
AT treatment: candidate therapy for ataxia-telangiectasia | Potency, µM (series often up to 57.5 µM), without a hit: top-dose activation, most hits filed as activators | 320,000 compounds, 0.19% hits | AID 485349 | F2112 A-T fibroblasts, KAP-1 phosphorylation AlphaLISA; neocarzinostatin DNA damage 30 min before lysis; note: % of control where 0% means no effect; nearly all actives have a fitted effect of over 45% in size
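hTERT-immortalized A-T patient fibroblasts (F2112), 500 cells/well in OPTI-MEM, 1% FBS, got compounds for 60 min, then NCS for 30 min at 37C. Lysates were then assayed for phospho-KAP-1 by AlphaLISA (anti-pKAP1 donor, anti-KAP1 acceptor beads), 6 hr at 25C.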
MCF10A rereplic: DNA re-replication induction in MCF 10a cells; Potency, µM (highest dose often 46.1 µM), without a hit: at the highest dose activity, positive = re-replication, hits mostly activators; 350,000 compounds, 2.9% hits; MCF 10A DNA re-replication, Hoechst nuclear intensity, 48 h; AID 624296; note: % of control where 0% means no effect; nearly all actives have a fitted effect of over 50% in size
An asterisk follows results filed as active; ? = inconclusive; nt = not tested or not shown; [ ] = remark or other dose. Most compounds without a hit are left out; they make up all but 4.2% or so of the library. Calls come from the whole dose curve; as a rule, active = well fitted activation curve with a large enough effect; inconclusive = small, poorly fitted or top-dose-only effect; inactive = no such curve, though single readings can be large or run the other way. Potency is the fitted concentration of half-maximal effect.

SMILES	SW480 rerep	a7 integrin act	Mito fusion yeast	AT treatment	MCF10A rereplic
O=C(NCC1CCN(Cc2ccccc2F)CC1)C1CCCN(c2ncnc3c2nc2n3CCCCC2)C1 (stereo not drawn)	9%	-43%	19%	7%	12%
Cc1sc2nc3c(SC(C)C(=O)O)cc(C(=O)c4ccccc4O)cn3c(=O)c2c1C (stereo not drawn)	-6%	-2%	6%	-4%	16µM*
CN1CCN(C(=O)c2cc3nc(-c4ccccc4)cc(-c4ccccc4)n3n2)CC1	?	-16%	5%	0%	13µM*
CC(C)(C)NS(=O)(=O)c1ccc(CCC(=O)Nc2cc(Cl)ccc2Oc2ccccc2)cc1	-4%	-35%	8%	5%	-11%
COC(=O)C=CC(=NNc1ccccc1)c1ccccc1	?	-9%	nt	nt	18µM*
O=C(/C=C/c1cccc([N+](=O)[O-])c1)Nc1ccc(NC(=O)c2cccs2)cc1	-2%	-6%	-5%	-2%	-8%
O=C(CBr)c1ccc([N+](=O)[O-])c(CS(=O)(=O)c2ccc(Cl)cc2)c1	15%	-13%	3%	16%	?
CCN(CC)c1ccc(NC(=O)c2ccco2)cc1	-5%	-8%	3%	2%	1%
CCC(NC(=O)c1ccccc1NC(=O)c1ccco1)C(=O)NNC(=O)c1ccc(OC)cc1 (stereo not drawn)	?	-6%	-4%	-1%	?
COC(=O)[C@@H]1[C@@H](C#N)C2(c3ccccc3-c3ccccc32)N(c2ccc(Cl)cc2)N1C#N	?	-49%	6%	10%	5.2µM*
COc1ccc2c(c1)c(=O)c(C(=O)c1ccccc1)cn2Cc1ccccc1	16µM*	-3%	22%	15%	?
COCCNC(=O)CN(C(=O)Cn1nnc2ccccc21)c1cccc(C)c1C	-2%	?	0%	-1%	-4%
CCn1c(=O)c(C(=O)Nc2nc3ccccc3[nH]2)c(O)c2ccccc21	?	-27%	0%	1%	9.2µM*
COc1c(Cl)cnn(-c2ccccc2)c1=O	?	-25%	-18%	-9%	?
COc1cc2oc3ccc(C#Cc4ccc(N)cc4)cc3c(=O)c2cc1OC	0%	-14%	nt	nt	23µM*
O=C(NC1CCCCC1)c1cc2ccccc2cc1O	18µM*	-18%	3%	4%	-2%
COc1ccccc1NC(=S)N(Cc1ccco1)Cc1cc2cccc(C)c2[nH]c1=O	-2%	3%	14%	6%	13%
O=C1CCC(C(=O)Nc2ccc([N+](=O)[O-])cc2)N1 (stereo not drawn)	-6%	27%	6%	10%	2%
O=C(OCc1nnc(-c2ccccc2)o1)c1ccccc1	3%	-11%	5%	-1%	9%
COc1cc(-c2nnc(CSc3nnc(Nc4ccc(C(C)C)cc4)s3)o2)cc(OC)c1OC	28%	-57%	0%	2%	15µM*
Cc1ccccc1/C=C/c1nc2ccccc2c(=O)[nH]1	?	-49%	0%	2%	18µM*
COc1ccc(NC(=O)C(=O)NCC2CCCN2S(=O)(=O)c2cccs2)cc1 (stereo not drawn)	2.6µM*	-4%	-1%	5%	6.5µM*
Fc1ccc(-c2csc3ncnc(N4CCc5ccccc5C4)c23)cc1	17%	18%	?	6%	10µM*
Clc1ccc(SCc2cc(N3CCOCC3)nc(-c3ccccn3)n2)cc1	8.2µM*	-26%	7%	-3%	?
Nc1c(Cl)ncnc1N1CCN(c2ncnc(Cl)c2N)CC1	0.23µM*	15%	2%	-6%	0%
SMILES	SW480 rerep	a7 integrin act	Mito fusion yeast	AT treatment	MCF10A rereplic
CCOC(=O)c1c(C)c(/C=N/Nc2ccccc2)n(C)c1C	30%	2%	4%	4%	12µM*
O=C(C1CCC(CNS(=O)(=O)c2cccc3nsnc23)CC1)N1CCN(c2ccccn2)CC1 (stereo not drawn)	-26%	0%	3%	1%	-2%
O=C(CCN1CCN(c2ccccc2)CC1)N/N=C/c1ccccc1OC(F)F	3.3µM*	-14%	2%	7%	10%
N#Cc1c(-c2ccc(Cl)cc2)c2c([nH]c1=O)-c1ccccc1OC2	5.8µM*	10%	5%	?	1.8µM*
CCOC(=O)C1CCN(C(=O)c2cc3cc(Br)ccc3oc2=O)CC1	5%	40%	-2%	1%	-4%
CS(=O)(=O)c1ccc(Cl)c(NC(=O)CSc2nnc3n2CCCCC3)c1	nt	1%	nt	nt	nt

High-throughput results deposited in PubChem by National Center for Advancing Translational Sciences (NCATS).
